This passage reports inhibition results from ChEMBL document CHEMBL1961873, “Compounds: GSK PKIS; Assays: Nanosyn kinase panel” (2012).

A word on the inhibition: it is the drop in the measured response relative to a control, in per cent.

Assay [1] concerns the target Casein kinase I isoform gamma-3 (Homo sapiens) (UniProt Q9Y6M4). To be noted: at 0.1 µM.
The target is the same in assay [2]. Particulars: at 1 µM.
The target in assay [3] is Cyclin-dependent kinase 1 (Homo sapiens) (UniProt P06493). Particulars: at 0.1 µM.
Assay [4] shares this target. To be noted: at 1 µM.
Assay [5] has as its target Cyclin-dependent kinase 2 (Homo sapiens) (UniProt P24941). To be noted: at 0.1 µM.
For assay [6] the target is unchanged. To be noted: at 1 µM.
Assay [7] shares this target. To be noted: at 0.1 µM. The source holds these as a separate data set.
Assay [8] has the same target. Particulars: at 1 µM. This is another data set of the same source.
Assay [9] deals with T1, CDK3/Cyclin E (Homo sapiens) (UniProt P24864+Q00526). Particulars: at 0.1 µM.
The target in assay [10] is T1, CDK3/Cyclin E (Homo sapiens). To be noted: at 1 µM.
Assay [11] concerns the target Cyclin-dependent kinase 4 (Homo sapiens) (UniProt P11802). To be noted: at 0.1 µM.
For assay [12] the target is unchanged. Particulars: at 1 µM.
The target of assay [13] is Cyclin-dependent kinase 5 (Homo sapiens) (UniProt Q00535). To be noted: at 0.1 µM.
The target is the same in assay [14]. To be noted: at 1 µM.
The target in assay [15] is Cyclin-dependent kinase 6 (Homo sapiens) (UniProt Q00534). To be noted: at 0.1 µM.
Assay [16] has the same target. To be noted: at 1 µM.
The target of assay [17] is Dual specificity protein kinase CLK2 (Homo sapiens) (UniProt P49760). To be noted: at 0.1 µM.
Assay [18] has the same target. To be noted: at 1 µM.
Assay [19] concerns the target Dual specificity protein kinase CLK3 (Homo sapiens) (UniProt P49761). To be noted: at 0.1 µM.
Assay [20] concerns the target Casein kinase I isoform gamma-2 (Homo sapiens) (UniProt P78368). Particulars: at 1 µM.

Chain of Cyclin-dependent kinase 6 (Homo sapiens) (Q00534 whole entry): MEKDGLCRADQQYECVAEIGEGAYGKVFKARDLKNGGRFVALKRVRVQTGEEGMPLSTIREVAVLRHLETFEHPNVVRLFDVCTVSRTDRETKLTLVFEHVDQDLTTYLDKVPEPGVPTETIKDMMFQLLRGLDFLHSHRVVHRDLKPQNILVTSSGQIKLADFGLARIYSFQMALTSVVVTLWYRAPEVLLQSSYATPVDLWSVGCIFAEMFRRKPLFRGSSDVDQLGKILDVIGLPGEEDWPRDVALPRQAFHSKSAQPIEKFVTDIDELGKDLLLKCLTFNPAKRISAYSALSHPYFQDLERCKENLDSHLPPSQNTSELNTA
Chain of Casein kinase I isoform gamma-2 (Homo sapiens) (P78368 whole entry, looked up, canonical isoform): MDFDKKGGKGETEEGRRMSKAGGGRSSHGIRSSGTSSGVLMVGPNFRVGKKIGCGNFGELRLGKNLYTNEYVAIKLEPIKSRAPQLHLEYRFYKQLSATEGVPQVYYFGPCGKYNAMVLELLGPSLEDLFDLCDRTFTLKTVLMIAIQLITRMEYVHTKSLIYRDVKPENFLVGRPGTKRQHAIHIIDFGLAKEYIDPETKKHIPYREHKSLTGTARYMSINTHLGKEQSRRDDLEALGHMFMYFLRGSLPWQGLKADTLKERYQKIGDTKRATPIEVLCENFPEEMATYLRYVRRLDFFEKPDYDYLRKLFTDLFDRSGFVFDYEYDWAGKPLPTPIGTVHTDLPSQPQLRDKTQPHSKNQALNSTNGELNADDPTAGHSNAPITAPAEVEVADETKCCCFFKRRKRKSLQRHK
Chain of Dual specificity protein kinase CLK3 (Homo sapiens) (P49761 whole entry, looked up, canonical isoform): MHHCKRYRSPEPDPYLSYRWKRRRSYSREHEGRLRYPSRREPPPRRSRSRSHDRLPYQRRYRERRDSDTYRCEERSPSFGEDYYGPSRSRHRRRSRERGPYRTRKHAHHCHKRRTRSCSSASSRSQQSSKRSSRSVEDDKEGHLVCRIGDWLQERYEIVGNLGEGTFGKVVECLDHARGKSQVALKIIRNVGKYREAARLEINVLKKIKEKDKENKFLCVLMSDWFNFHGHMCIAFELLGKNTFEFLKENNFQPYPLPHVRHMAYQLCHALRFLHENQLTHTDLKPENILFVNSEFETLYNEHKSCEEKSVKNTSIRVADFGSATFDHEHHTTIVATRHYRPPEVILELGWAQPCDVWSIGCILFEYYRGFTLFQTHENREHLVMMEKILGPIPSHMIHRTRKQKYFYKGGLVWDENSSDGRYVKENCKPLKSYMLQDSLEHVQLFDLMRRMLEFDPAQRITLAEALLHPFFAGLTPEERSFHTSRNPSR
Chain of Cyclin-dependent kinase 1 (Homo sapiens) (P06493 whole entry, looked up): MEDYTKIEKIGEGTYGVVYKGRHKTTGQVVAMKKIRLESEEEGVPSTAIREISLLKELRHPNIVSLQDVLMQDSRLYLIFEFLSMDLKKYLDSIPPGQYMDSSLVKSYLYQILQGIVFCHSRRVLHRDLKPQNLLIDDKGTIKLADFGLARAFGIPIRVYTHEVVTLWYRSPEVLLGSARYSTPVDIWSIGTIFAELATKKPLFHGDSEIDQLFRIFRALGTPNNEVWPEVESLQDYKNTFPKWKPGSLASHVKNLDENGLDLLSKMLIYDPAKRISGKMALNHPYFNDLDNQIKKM
Chain of Cyclin-dependent kinase 4 (Homo sapiens) (P11802 whole entry): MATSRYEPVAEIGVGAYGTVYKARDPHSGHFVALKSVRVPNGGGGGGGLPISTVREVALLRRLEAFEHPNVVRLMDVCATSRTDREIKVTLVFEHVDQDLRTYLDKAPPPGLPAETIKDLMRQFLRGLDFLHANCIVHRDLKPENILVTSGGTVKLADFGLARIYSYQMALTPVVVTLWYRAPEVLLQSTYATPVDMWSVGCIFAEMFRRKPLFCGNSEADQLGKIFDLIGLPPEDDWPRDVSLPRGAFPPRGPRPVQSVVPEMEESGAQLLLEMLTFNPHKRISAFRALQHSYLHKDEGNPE
Chain of Casein kinase I isoform gamma-3 (Homo sapiens) (Q9Y6M4 whole entry, looked up, canonical isoform): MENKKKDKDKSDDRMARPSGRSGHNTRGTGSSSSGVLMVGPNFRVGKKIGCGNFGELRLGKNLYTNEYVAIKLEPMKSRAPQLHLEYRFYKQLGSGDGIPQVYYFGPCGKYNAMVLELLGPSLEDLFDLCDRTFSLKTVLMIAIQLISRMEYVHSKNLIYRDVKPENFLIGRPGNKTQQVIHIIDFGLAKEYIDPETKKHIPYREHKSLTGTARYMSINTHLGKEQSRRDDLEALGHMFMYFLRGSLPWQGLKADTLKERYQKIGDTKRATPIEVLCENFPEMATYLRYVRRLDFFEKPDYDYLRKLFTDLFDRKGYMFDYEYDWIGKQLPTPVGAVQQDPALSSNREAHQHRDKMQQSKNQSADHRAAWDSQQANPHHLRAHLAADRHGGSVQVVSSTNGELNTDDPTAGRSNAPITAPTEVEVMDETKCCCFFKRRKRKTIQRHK
Chain of Dual specificity protein kinase CLK2 (Homo sapiens) (P49760 whole entry, looked up): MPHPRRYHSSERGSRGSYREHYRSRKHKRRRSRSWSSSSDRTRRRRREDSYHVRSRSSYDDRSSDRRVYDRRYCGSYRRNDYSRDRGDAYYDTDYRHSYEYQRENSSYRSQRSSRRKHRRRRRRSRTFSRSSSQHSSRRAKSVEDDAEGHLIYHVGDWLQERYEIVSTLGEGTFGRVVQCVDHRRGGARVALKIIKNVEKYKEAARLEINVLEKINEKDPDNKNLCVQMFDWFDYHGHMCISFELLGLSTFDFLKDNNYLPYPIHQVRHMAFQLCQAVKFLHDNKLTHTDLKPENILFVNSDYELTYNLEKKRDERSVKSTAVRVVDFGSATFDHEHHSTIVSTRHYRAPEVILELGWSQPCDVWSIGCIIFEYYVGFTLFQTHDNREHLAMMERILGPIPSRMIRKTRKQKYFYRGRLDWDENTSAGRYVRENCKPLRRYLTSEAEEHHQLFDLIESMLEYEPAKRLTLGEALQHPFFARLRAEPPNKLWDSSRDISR
T1 sequence (P24864 whole entry, looked up): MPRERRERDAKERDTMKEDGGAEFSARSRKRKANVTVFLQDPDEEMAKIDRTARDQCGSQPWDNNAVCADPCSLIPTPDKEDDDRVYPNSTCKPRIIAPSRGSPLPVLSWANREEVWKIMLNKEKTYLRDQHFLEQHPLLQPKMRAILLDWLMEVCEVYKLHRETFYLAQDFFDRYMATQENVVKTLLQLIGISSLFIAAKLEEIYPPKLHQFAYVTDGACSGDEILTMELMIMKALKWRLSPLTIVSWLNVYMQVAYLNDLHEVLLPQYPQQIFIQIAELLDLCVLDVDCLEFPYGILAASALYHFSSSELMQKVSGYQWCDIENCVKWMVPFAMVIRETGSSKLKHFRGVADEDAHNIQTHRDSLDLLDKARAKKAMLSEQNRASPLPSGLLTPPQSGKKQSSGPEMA
T1 sequence (Q00526 whole entry, looked up): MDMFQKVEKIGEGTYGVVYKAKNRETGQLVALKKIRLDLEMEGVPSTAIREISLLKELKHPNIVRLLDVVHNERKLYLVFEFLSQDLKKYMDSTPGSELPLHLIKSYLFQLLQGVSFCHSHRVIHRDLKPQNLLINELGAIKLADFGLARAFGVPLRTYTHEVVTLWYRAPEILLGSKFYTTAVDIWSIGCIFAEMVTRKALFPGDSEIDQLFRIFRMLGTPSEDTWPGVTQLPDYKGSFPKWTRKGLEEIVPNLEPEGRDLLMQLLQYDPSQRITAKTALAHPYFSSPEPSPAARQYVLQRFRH
Chain of Cyclin-dependent kinase 5 (Homo sapiens) (Q00535 whole entry, looked up): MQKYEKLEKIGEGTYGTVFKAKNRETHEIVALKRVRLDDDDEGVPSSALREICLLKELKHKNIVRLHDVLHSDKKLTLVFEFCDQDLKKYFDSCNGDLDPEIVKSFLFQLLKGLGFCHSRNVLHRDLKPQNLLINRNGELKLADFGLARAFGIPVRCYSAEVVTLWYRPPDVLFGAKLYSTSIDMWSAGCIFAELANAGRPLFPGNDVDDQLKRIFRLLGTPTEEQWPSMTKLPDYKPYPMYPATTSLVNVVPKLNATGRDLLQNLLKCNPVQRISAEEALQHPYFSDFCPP

With `CCCN1CCC=C(c2ccc(Nc3nc(Nc4ccccc4C(N)=O)c4cc[nH]c4n3)c(C)c2)C1`, the inhibition in assay [1] came out at 36.1%; in assay [2], 69.3%; in [3], 2.18%; in [4] it was 7.53%; in assay [5], 5.19%; in assay [6] it was 22.5%. In addition, the inhibition was 3.79% in assay [7]; 28.3% in assay [8]; -2.97% in assay [9]; 4.3% in [10]; 4.35% in assay [11]; 10.9% in assay [12]. In addition, the inhibition amounted to 1.88% in [13]; 9.85% in assay [14]; 0.69% in assay [15]; 5.64% in [16]; 38.2% in assay [17]; 88.9% in assay [18]. The inhibition in [19] is -0.17%.

As to `NS(=O)(=O)c1cccc(-c2ccc3c(NC(=O)C4CC4)n[nH]c3c2)c1`, the inhibition is -1.38% in assay [20]; -0.89% in assay [1]; 2.47% in assay [2]; 0.37% in [3]; 1.15% in assay [4]; 0.27% in assay [5]. Moreover, the inhibition in assay [6] is -6.96%; in assay [7], 0.15%; in assay [8], 3.36%; in [9] it was 0.71%; in assay [10] it was 1.71%; in assay [11], -1.17%. The inhibition in [12] is 1.45%; in assay [13], 0.87%; in assay [14], 1.78%; in assay [15] it was -1.94%; in [16], 6.01%; in assay [17], -0.55%. Besides, the results for the inhibition in [18] and in assay [19] were -0.78% and 0.83%, respectively.

As to `Nc1ncnc2occ(-c3ccc(NC(=O)Nc4cccc(C(F)(F)F)c4)cc3)c12`, the inhibition in [20] is 7.31%; in assay [1], 3.11%; in assay [2], 10.3%; in [3], -0.24%; in [4], 4.91%; in [5], 2.4%. Further, the inhibition is 8.86% in assay [6]; 4.68% in assay [7]; 10.8% in assay [8]; 2.04% in [9]; 16.6% in assay [10]; 3.45% in assay [11]. For the same molecule, the inhibition in assay [12] came out at 6.6%; in assay [13], 0.37%; in assay [14], 4.7%; in assay [15], 1.3%; in [16], 2.21%; in [17], 0.14%. Further, the values for the inhibition in assay [18] and in [19] were 2.59% and 1.01%, respectively.

With `Fc1cccc(COc2ccc(Nc3ncnc4cc(-c5ccc[nH]5)sc34)cc2Cl)c1`, the inhibition in [20] is -1.46%; in [1], -2.89%; in assay [2], -1.56%; in [3], -1.89%; in assay [4], 1.88%; in assay [5], -1.97%. Moreover, the inhibition was -1.57% in assay [6]; -0.46% in [7]; 2.07% in assay [8]; 3.58% in assay [9]; -1.23% in [10]; -1.38% in assay [11]. In addition, the inhibition in assay [12] is 1.79%; in assay [13] it was -2.8%; in assay [14] it was -0.09%; in assay [15], -9.87%; in assay [16] it was -4.56%; in assay [17] it was 0.06%. For the same molecule, the inhibition in assay [18] was -0.33%; in [19] it was -2.46%.

`Cc1ccc(C(=O)NC2CCCCC2)cc1-c1ccc(C(=O)NCC2CC2)cc1`: the inhibition in [20] worked out at 2.68%; in [1] it was 2.21%; in [2], 2.73%; in assay [3], 0.67%; in [4], 0.28%; in assay [5], 0.88%. For the same molecule, the inhibition is 7.52% in [6]; 2.63% in assay [7]; 3.98% in assay [8]; 2.34% in [9]; 0.7% in [10]; 2.37% in assay [11]. Also, the inhibition is 2.51% in assay [12]; 1.19% in assay [13]; 1.18% in assay [14]; 3.79% in assay [15]; 0.76% in assay [16]; 2.01% in assay [17]. Besides, the inhibition turned out to be 2.19% in assay [18] and 0.94% in assay [19].

As to `O=C(Nc1n[nH]c2nc(-c3ccco3)c(Br)cc12)C1CC1`, the inhibition in [20] was found to be 2.51%; in assay [1], 2.64%; in [2], 0.87%; in assay [3], 0.89%; in [4], 5.15%; in assay [5] it was 3.87%. Further, the inhibition turned out to be 28.4% in assay [6]; 3.75% in [7]; 9.11% in assay [8]; 3.8% in assay [9]; 2.69% in assay [10]; 2.78% in [11]. Besides, the inhibition in assay [12] is 8.19%; in [13], 0.87%; in [14], 3.63%; in assay [15], -1.81%; in assay [16] it was 12.9%; in [17] it was 1.95%. Besides, the inhibition in assay [18] turned out to be 2.79%; in assay [19] it was 0.97%.

For `CC(=O)Nc1cccc(C#Cc2cncnc2Nc2ccc(OCc3cccc(F)c3)c(Cl)c2)n1`, the inhibition is -2.14% in assay [20]; -0.5% in assay [1]; -0.34% in assay [2]; -0.13% in assay [3]; -0.16% in assay [4]; -1.04% in assay [5]. Also, the inhibition is -0.26% in assay [6]; -1.65% in [7]; -0.18% in [8]; 1.2% in [9]; -0.89% in assay [10]; -1.95% in assay [11]. Also, the inhibition in assay [12] is -1.42%; in [13], 0.24%; in assay [14], 1.19%; in assay [15], -1.85%; in assay [17] it was 0.62%; in assay [18] it was 0.84%. Moreover, the inhibition in assay [19] is -0.78%.

As for `N#Cc1c(NC(=O)c2cccc3ccccc23)sc2c1CCCC2`, the inhibition in [20] was 3.02%; in assay [1], 2.06%; in [2] it was 2.66%; in assay [3], 1.07%; in assay [4], 5.24%; in [5] it was 4.98%. The inhibition in [6] was 0.97%; in [7], 5.24%; in [8], 6.76%; in assay [9], 2.56%; in assay [10], -0.77%; in assay [11], 3.82%. Also, the inhibition in [12] worked out at 6.92%; in assay [13] it was 1.3%; in assay [14], 5.67%; in assay [16] it was 4.55%; in assay [17], 1.29%; in assay [18], 0.3%. For the same molecule, the inhibition in assay [19] turned out to be 0.63%.

In the case of `COc1ccc(-c2coc3ncnc(N)c23)cc1`, the inhibition in assay [20] turned out to be 6.12%; in assay [1] it was 3.42%; in assay [2] it was 5.14%; in assay [3] it was 1.77%; in [4] it was 3.58%; in assay [5], 2.89%. The inhibition in [6] came to 0.12%; in assay [7] it was 6.07%; in assay [8], 7.82%; in assay [9], 4.84%; in assay [10] it was 0.08%; in [11], 4.16%. The inhibition in [12] worked out at 5.78%; in assay [13], 2.66%; in assay [14], 3.84%; in assay [16] it was 3.88%; in assay [17], 3.15%; in assay [18], 3.42%. In addition, the inhibition in [19] came out at 1.07%.

Turning to `CCn1c(-c2nonc2N)nc2cnc(Oc3cccc(NC(=O)c4ccc(OCCN5CCOCC5)cc4)c3)cc21`, the inhibition in assay [20] worked out at 3.09%; in assay [1], 1.57%; in assay [2], 1.58%; in assay [3], 0.45%; in assay [4], 3.69%; in assay [5], 2.58%. The inhibition in assay [6] is 7.1%; in [7], 2.65%; in assay [8] it was 5.1%; in assay [9], -0.07%; in assay [10], -2.11%; in [11] it was 3.32%. The inhibition in assay [12] was 2.38%; in [13] it was -0.26%; in [14] it was 0.42%; in assay [15], -1.58%; in assay [16] it was -0.79%; in assay [17], -0.98%. Besides, the results for the inhibition in assay [18] and in assay [19] were -0.12% and 0.57%, respectively.

`Cc1nn(C)c2cc(N(C)c3ccnc(Nc4cccc(S(N)(=O)=O)c4)n3)ccc12`: the inhibition is 2.93% in assay [20]; 0.54% in assay [1]; 3.06% in assay [2]; 0.25% in [3]; 5.8% in assay [4]; -0.61% in assay [5]. For the same molecule, the inhibition is 2.33% in assay [6]; 2.2% in assay [7]; 8.5% in assay [8]; 1.91% in [9]; -0.68% in assay [10]; 1.72% in [11]. In addition, the inhibition in [12] was 4.46%; in assay [13], 0.41%; in assay [14], 2.78%; in [16], -0.34%; in [17], 0.73%; in assay [18], 0.86%. Also, the inhibition in [19] was found to be 1.2%.

As to `CCn1c(-c2nonc2N)nc2cncc(C(=O)N3CC[C@H](N)C3)c21`, the inhibition in [20] was 3.73%; in assay [1], 2.49%; in assay [2], 2.9%; in assay [3], 0.41%; in assay [5] it was 2.14%; in assay [6] it was -1.11%. For the same molecule, the inhibition in assay [7] was 2.3%; in assay [8], 5.5%; in [9], 5.34%; in [10], -2.13%; in assay [11] it was 2.98%; in assay [12], 2.35%. For the same molecule, the inhibition in [13] is 0.46%; in [14] it was 0.69%; in assay [15], -1.51%; in assay [16] it was 4.8%; in [17], 5.07%; in [18], 21.6%. Further, the inhibition in assay [19] turned out to be 1.31%.

Turning to `COc1ccc(COc2ccc(Cc3cnc(N)nc3N)cc2OC)cc1`, the inhibition is 0.05% in [20]; -0.67% in assay [1]; 0.85% in assay [2]; 1.89% in [3]; 1.42% in [4]; 2.3% in assay [9]. In addition, the inhibition in assay [10] was found to be 1.92%; in assay [11], 1.7%; in assay [12], 3.6%; in [13], 2.15%; in assay [14], 2.03%; in [15] it was 1.93%. The inhibition in assay [16] was 3.33%; in assay [17], 2.03%; in assay [18] it was 1.66%; in assay [19] it was -0.25%.
